PubChem BioAssay AID1159580 (chemical genetic matrix, 2015)
Values joined by “and” are separate entries in the source; they are usually repeats but may differ in a detail not shown here. Equal entries are not always repeated. Hit rate of the full screen: of about 5,500 compounds, about 2,000 (36%) were called active. Not shown: some 18% with an inconclusive outcome. Rule as the data show it: active = normalized growth mostly below about 0.91 (no sharp cut-off); inconclusive = no clear call, values can overlap the other calls; inactive = mostly above about 0.92. The list shows a part of the results.

Test: chemical genetic growth profiling, strain panel (AID 1159580);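 also: tested at 20 µM; growth read once vehicle control cultures reached saturation at 30 °C; 1 = growth at the plate median or of vehicle wells; lower values mean less growth of the strain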
Conditions: S. cerevisiae deletion strains, growth OD

Measured: normalized growth

CC1(C)O[C@@H]2CC3C4C[C@H](F)C5=CC(=O)C=CC5(C)C4C(O)CC3(C)[C@]2(C(=O)CO)O1 (stereo partly drawn)
inactive: locus YAL013W, strain DEP1, stronger effect = lower value 1.02 | locus YAL021C, strain ccr4, stronger effect = lower value 1 | locus YAL026C, strain drs2, stronger effect = lower value 0.993 | locus YAL030W, strain snc1, stronger effect = lower value 0.992 | locus YBL061C, strain skt5, stronger effect = lower value 0.979 | locus YBR009C, strain hhf1, stronger effect = lower value 1.01 | locus YBR021W, strain FUR4, stronger effect = lower value 1.02 | locus YBR023C, strain chs3, stronger effect = lower value 0.987 | locus YBR171W, strain sec66, stronger effect = lower value 0.985 | locus YBR229C, strain ROT2, stronger effect = lower value 1.02 | locus YBR231C, strain swc5, stronger effect = lower value 1 | locus YBR279W, strain paf1, stronger effect = lower value 0.976 | locus YCL011C, strain gbp2, stronger effect = lower value 0.982 | locus YCL016C, strain dcc1, stronger effect = lower value 0.96 | locus YCL029C, strain bik1, stronger effect = lower value 0.989 | locus YCL069W, strain vba3, stronger effect = lower value 0.995 | locus YCR088W, strain abp1, stronger effect = lower value 0.992 | locus YDL005C, strain med2, stronger effect = lower value 0.973 | locus YDL035C, strain GPR1, stronger effect = lower value 1.02 | locus YDL040C, strain nat1, stronger effect = lower value 0.983 | locus YDL074C, strain BRE1, stronger effect = lower value 1.04 | locus YDL101C, strain DUN1, stronger effect = lower value 1.02 | locus YDL134C, strain PPH21, stronger effect = lower value 1.02 | locus YDL185W, strain tfp1, stronger effect = lower value 0.991 | locus YDL192W, strain arf1, stronger effect = lower value 1.01 | locus YDR001C, strain nth1, stronger effect = lower value 0.983 | locus YDR069C, strain doa4, stronger effect = lower value 1 | locus YDR101C, strain arx1, stronger effect = lower value 1 | locus YDR137W, strain rgp1, stronger effect = lower value 1 | locus YDR159W, strain sac3, stronger effect = lower value 0.982 | locus YDR162C, strain NBP2, stronger effect = lower value 1.01 | locus YDR195W, strain ref2 0.997 | locus YDR297W, strain sur2, stronger effect = lower value 1 | locus YDR318W, strain mcm21, stronger effect = lower value 0.996 | locus YDR334W, strain swr1, stronger effect = lower value 0.985 | locus YDR335W, strain msn5, stronger effect = lower value 0.975 | locus YDR388W, stronger effect = lower value 0.99 | locus YDR392W, strain spt3, stronger effect = lower value 0.917 | locus YDR502C, strain sam2, stronger effect = lower value 0.991 | locus YEL003W, strain gim4, stronger effect = lower value 1.02 | locus YEL037C, strain rad23, stronger effect = lower value 0.979 | locus YEL061C, strain CIN8 (second series), stronger effect = lower value 0.987 | locus YEL061C, strain CIN8, stronger effect = lower value 1.01 | locus YER015W, strain faa2, stronger effect = lower value 0.996 | locus YER016W, strain bim1, stronger effect = lower value 0.971 | locus YER110C, stronger effect = lower value 0.988 | locus YER111C, strain swi4, stronger effect = lower value 0.975 | locus YER155C, strain BEM2 (second series), stronger effect = lower value 1.01 | locus YER155C, strain BEM2, stronger effect = lower value 1.01 | locus YER167W, strain BCK2, stronger effect = lower value 1.01 | locus YFR010W, strain ubp6, stronger effect = lower value 1.01 | locus YGL078C, strain dbp3, stronger effect = lower value 0.979 | locus YGL086W, strain mad1, stronger effect = lower value 1.01 | locus YGL167C, strain pmr1, stronger effect = lower value 0.996 | locus YGL173C, strain kem1, stronger effect = lower value 1 | locus YGL227W, strain vid30, stronger effect = lower value 0.988 | locus YGL240W, strain doc1, stronger effect = lower value 1.02 | locus YGL248W, strain PDE1, stronger effect = lower value 1.03 | locus YGL253W, strain hxk2, stronger effect = lower value 0.959 | locus YGR135W, strain pre9, stronger effect = lower value 0.98 | locus YGR252W, strain gcn5, stronger effect = lower value 0.984 | locus YHR013C, strain ard1, stronger effect = lower value 0.957 | locus YHR027C, strain rpn1, stronger effect = lower value 0.99 | locus YHR030C, strain SLT2, stronger effect = lower value 1.01 and 1.02 | locus YHR079C, strain IRE1 (second series), stronger effect = lower value 0.99 | locus YHR079C, strain IRE1, stronger effect = lower value 1.02 | locus YHR094C, strain hxt1, stronger effect = lower value 0.98 | locus YHR129C, strain ARP1, stronger effect = lower value 1.02 | locus YHR142W, strain chs7, stronger effect = lower value 0.941 | locus YHR200W, strain rpn10, stronger effect = lower value 0.998 | locus YIL066C, strain RNR3, stronger effect = lower value 1.02 | locus YIL073C, strain SPO22, stronger effect = lower value 0.999 | locus YIL125W, strain kgd1, stronger effect = lower value 0.99 | locus YIR030C, strain dcg1, stronger effect = lower value 0.998 | locus YJL092W, strain hpr5, stronger effect = lower value 1 | locus YJL095W, strain BCK1 (second series), stronger effect = lower value 0.978 | locus YJL095W, strain BCK1, stronger effect = lower value 1.04 and 1.03 | locus YJL115W, strain asf1, stronger effect = lower value 0.974 | locus YJL129C, strain trk1, stronger effect = lower value 0.953 | locus YJL134W, strain LCB3, stronger effect = lower value 1.01 | locus YJL154C, strain vps35, stronger effect = lower value 0.976 | locus YJL164C, strain tpk1, stronger effect = lower value 0.972 | locus YJL166W, strain qcr8, stronger effect = lower value 1.02 | locus YJL168C, strain set2, stronger effect = lower value 0.993 | locus YJL187C, strain SWE1 (second series), stronger effect = lower value 1.02 | locus YJR043C, strain POL32, stronger effect = lower value 1.02 | locus YJR066W, strain TOR1, stronger effect = lower value 0.954 | locus YJR075W, strain HOC1, stronger effect = lower value 1.03
